ssDAF-12 act = S. stercoralis DAF-12 activation, primary screen | HEK293 ssDAF-12/GRIP1 lit1-tk-luc reporter, luminescence; % of 3 µM dafachronic acid response | activation, % at 6.8 µM | 1% of 370,000 active | AID 652126;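 active = activation above the mean over all tested compounds plus 3 SD, cut at about 0.9% in these data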;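 note: 0% = DMSO-only wells and 100% = 3 µM delta7-dafachronic acid wells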
hcDAF12 agonist = activates DAF-12 receptor from parasite H. contortus | HEK293 hcDAF-12 lit1-tk-luc reporter, luminescence; 0% DMSO, 100% Δ7-dafachronic acid | activation, % at 6.8 µM | 1.4% of 370,000 active;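 active = activation above the mean of all tested compounds plus 3 SD, cut at about 5.5% in these data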;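 note: 100% = response to 3 µM Δ7-dafachronic acid high control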
DAX1 inh-1 = inhibitors of human orphan nuclear receptor DAX1 (NR0B1) | P51843 | HEK293 Gal4-DAX1 luciferase reporter, luminescence | inhibition, % at 6.75 µM | 0.99% of 340,000 active | AID 504766;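 active = inhibition above the mean over all tested compounds plus 3 SD, cut at about 4.2% in these data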;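 note: 0% = DAX1-transfected cells with DMSO and 100% = empty-vector control cells with DMSO; inhibition shows as a rise in luminescence from relieved DAX1 repression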
Target sequence (P51843 207-470 limits assumed): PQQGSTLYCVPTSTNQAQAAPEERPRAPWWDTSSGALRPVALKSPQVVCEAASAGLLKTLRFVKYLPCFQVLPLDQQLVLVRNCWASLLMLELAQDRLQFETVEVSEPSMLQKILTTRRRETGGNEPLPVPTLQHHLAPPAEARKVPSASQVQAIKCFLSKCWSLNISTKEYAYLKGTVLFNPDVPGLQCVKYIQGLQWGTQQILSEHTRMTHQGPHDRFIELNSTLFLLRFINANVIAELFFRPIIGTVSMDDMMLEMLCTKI
SMARCA2 act = activators of SMARCA2 function; MG213 cells, MMTV-luciferase reporter, dexamethasone, overnight; activation, % at 9.1 µM; 1% of 370,000 active; AID 652017; in the data active = activation above about 7.8%;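 note: 0% = vehicle wells and 100% = reference activator wells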
hgDAF12 agonist = hgDAF-12 agonism, primary luciferase screen. HEK293 GAL4-hgDAF12 UAS-luciferase reporter, agonist luminescence; normalized to butyrate control. activation, % at 6.8 µM. 1.8% of 370,000 active. AID 687014;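 active = activation above a cutoff set at the mean of all screened compounds plus 3 SD, cut at about 10% in these data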;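 note: 0% = DMSO wells and 100% = sodium butyrate wells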
DAX1 inh-2 = DAX1 (NR0B1) inhibition, primary screen; AID 652010; inhibition, % at 6.8 µM; HEK293T StAR-luciferase reporter, SF-1/DAX-1 repression relief; 1.1% of 370,000 active;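 active = inhibition above the mean over all tested compounds plus 3 SD, cut at about 3.6% in these data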;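 note: 0% = DAX-1 cells with DMSO and 100% = cells lacking DAX-1 with DMSO; higher inhibition means more luminescence from relief of DAX-1 repression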
LXR ag = counter-screen for hcDAF-12 agonists: agonists of human LXR-beta; shares compounds with hcDAF12 agonist; HEK293 Gal4-LXR tk-luc reporter, luminescence, 24 h; normalized: DMSO 0%, positive control 100%; activation, % at 6.8 µM; 3,400 tested, under 10 active; AID 743027;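 active = mean percent activation of the reporter above a cutoff set as the average over tested compounds plus their standard deviation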
hcDAF12 ag = hcDAF-12 agonism, confirmation assay | HEK293 hcDAF-12 lit1-tk-luc reporter, luminescence; % of Δ7-dafachronic acid response | shares compounds with hcDAF12 agonist | 61% of 3,400 active | activation, % at 6.8 µM | AID 743032;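 active = mean activation across triplicate tests above the threshold derived from the earlier primary screen, cut at about 5.5% in these data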;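 note: 0% = DMSO only wells and 100% = 3 µM Δ7-dafachronic acid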
The depositor's hits bear a star; x = not tested or not shown; ! = a repeat was not active. This is a sample that favours compounds with a hit; in the whole collection about 4.8% have one here.

SMILES	ssDAF-12 act	hcDAF12 agonist	DAX1 inh-1	SMARCA2 act	hgDAF12 agonist	DAX1 inh-2	LXR ag	hcDAF12 ag
COc1ccc(/C=N\NC(=O)CCc2c(C)n[nH]c2C)c(OC)c1OC	-0.1	3.4	-0.5	-0.3	5.0	0.3	x	x
O=C(CCc1nnc(Cc2c[nH]c3ccccc23)o1)NCCC1CCCCO1 (stereo not given)	0.4	6.8*	1.1	4.9	5.8	0.1	-0.2	1.8
O=C(c1ccc(CNc2c(NC3CCCCC3)c(=O)c2=O)cc1)N1CCc2ccccc21	1.1*	7.4*	1.3	-2.3	7.6	0.1	-0.3	1.3
O=C(NC(=S)Nc1nc2ccccc2s1)c1ccco1	2.2*	10.9*	3.4	7.1	13.2*	1.9	0.9	12.1*
O=C(NCc1ccccn1)c1c(-c2ccccc2)sc2ccccc12	-1.3	-1.9	0.3	0.5	-1.2	-0.1	x	x
CC(C)(O)C#Cc1ccc(C(=O)NCCC(=O)O)s1	-1.4	-2.0	-0.2	0.0	-1.1	-0.2	x	x
COCCSc1nnc(NC(=O)c2ccc3c(c2)OCO3)s1	-0.2	-0.6	2.7	2.5	2.9	1.3	x	x
Cc1cccc(C)c1NC(=O)/C(C#N)=C/c1ccc(-c2ccc(C(=O)O)cc2)o1	0.0	7.0*	4.3*	2.3	8.1	1.4	0.7	5.2
Cc1ccc(C(=O)/C=C/C(=O)c2ccc(C)cc2)cc1	-0.9	-1.5	-0.3	5.7	2.5	-1.3	x	x
COc1ccccc1NC(=O)NC(=O)c1ccccc1	0.7	11.0*	-0.4	6.6	9.0	0.4	1.0	12.7*
Cc1cc(NC(=O)c2ccccc2O)nc(C)n1	-0.2	7.7*	-0.6	1.0	-1.8	-0.1	0.3	5.2
Fc1cccc(Cl)c1/C=N/Nc1ccccn1	0.6	7.0*	0.9	7.5	6.4	0.3	0.2	10.0*
COCCNC(=O)CN1C(=O)NC2(CCOc3ccccc32)C1=O (stereo not given)	-0.5	7.2*	0.4	-1.3	0.3	-0.1	-0.2	4.4
COc1cccc(-c2sc3ccc(OC)cc3c2-c2ccc(OCCN3CCOCC3)cc2)c1	-1.2	0.2	0.1	-1.0	-0.9	-0.4	x	x
CC(CSC(=O)c1ccccc1)C(=O)N1c2ccccc2CC1C(=O)O (stereo not given)	0.8	7.5*	x	-2.1	5.5	0.2	-0.3	5.4
Cc1cc(C)cc(CC(=O)N2CCC2(C)C(=O)NS(=O)(=O)c2ccc(Cl)s2)c1 (stereo not given)	-0.4	-0.9	x	-1.9	0.7	0.2	x	x
CCOC(=O)c1c(C)oc2c1c1c(c3ccccc32)OCN(CCCC(=O)O)C1	1.2*	8.9*	5.0*	3.7	7.5	1.7	0.8	11.8*
Cc1ccc2c(C)nc(/N=C(\N)NC(=O)N3c4ccccc4Sc4ccccc43)nc2c1	0.3	10.3*!	0.5	2.7	3.2	-0.4	-0.5	-1.2
O=C(COc1ncnc2cc(Cl)ccc12)c1ccccc1	-1.2	-0.2	0.7	-1.0	0.9	0.7	x	x
COc1ccccc1-c1nc2s/c(=C\c3cccs3)c(=O)n2n1	-0.3	2.2	1.9	0.6	0.9	-0.2	x	x
COc1ccc(OCc2cc(C(=O)N(C)Cc3nnc(C)o3)no2)c(Cl)c1	0.3	6.6*	1.0	0.2	9.9	1.0	0.9	3.2
COc1ccccc1C(=O)Nc1ccc2ccccc2c1	1.6*	20.3*	3.4	5.8	13.8*	1.3	0.9	12.1*
N#C/C(=C(/O)COc1ccccc1)c1nc2ccccc2s1	-1.4	1.4	3.9	-2.4	-0.5	0.4	x	x
Cc1cc(C)n2nc(-c3ccc(Br)cc3)cc2n1	1.5*	14.4*	4.7*	1.7	11.0*	1.6	1.0	11.0*
Cc1cccc(NNC(=S)Nc2ccccc2)c1	0.3	10.9*	1.1	-0.1	3.3	0.6	0.0	5.2
SMILES	ssDAF-12 act	hcDAF12 agonist	DAX1 inh-1	SMARCA2 act	hgDAF12 agonist	DAX1 inh-2	LXR ag	hcDAF12 ag
COc1ccccc1C(=O)NC(CCSC)C(=O)OCC(=O)c1ccc[nH]1 (stereo not given)	-1.1	-1.2	0.0	0.8	0.4	1.1	x	x
COc1cc(OC)cc(-n2nnnc2SCC(=O)Nc2nc3c(s2)CCCC3)c1	-1.4	-1.2	0.2	0.5	0.1	-0.2	x	x
CC(C)(Oc1ccc(CCNC(=O)c2ccc(Cl)cc2)cc1)C(=O)O	-0.7	0.3	-1.7	-2.3	0.8	0.5	x	x
C#CCNC(=O)C[C@H]1C[C@@]2(C(=O)OC)C(=C[C@H](C(C)(C)C)O[C@@H]2C)N(CCCCCCCC)C1=O	-0.9	-1.1	x	-3.8	0.8	-1.0	x	x
COc1cc2ccccc2cc1C(=O)Nc1nccs1	1.4*	10.0*	0.8	1.2	10.6*	0.5	0.6	10.8*
Cc1nc(-c2ccc(NC(=O)c3ccco3)cc2)cs1	-1.8	-3.7	-5.4	-4.3	-4.9	-0.3	x	x
COc1ccc(SCC(=O)Nc2ccc(N3CCN(C)CC3)c(F)c2)cc1	-1.9	-0.7	1.4	2.5	4.5	0.9	x	x
CCCN(CCC)C(=O)CC(c1ccccc1)c1cc(C)ccc1O (stereo not given)	-1.2	-1.6	-0.3	0.0	-2.4	-1.1	x	x
O=C(Nc1ccc(N2CCOCC2)cc1)C1CC(=O)N(c2ccccc2)C1 (stereo not given)	-1.4	0.0	0.0	2.0	2.8	-0.8	x	x
Nn1cnc2scc(-c3ccc(Cl)cc3)c2c1=O	1.7*	6.9*	1.1	3.9	9.1	-0.3	0.1	1.0
Cc1cc(C)cc(NC(=O)C2(c3cccs3)CCOCC2)c1	-0.9	4.7	0.3	-2.8	1.0	0.8	x	x
Cc1ccc(NC(=O)c2noc3c2CCCCC3)cc1	1.2*	10.3*	2.3	2.8	11.5*	3.4	1.8	8.2*
O=C(Nc1ccc(N2CCN(C(=O)c3cccs3)CC2)cc1)c1ccc([N+](=O)[O-])o1	-1.1	-4.1	-3.6	1.2	-3.4	-8.3	x	x
COc1ccccc1/C=N\Nc1ccccc1[N+](=O)[O-]	-0.8	7.0*	7.9*	3.2	6.2	0.7	1.8	6.4*
COc1ccc(S(=O)(=O)N2CCN(C(=O)CSc3nc4ccccc4nc3N3CCCCC3)CC2)cc1	-1.4	3.2	x	-2.8	-0.3	-0.5	x	x
